For 39 compounds, growth inhibition results are on record in PubChem BioAssay (NCI).

Structures are written as SMILES. Compounds without any hit were thinned out: in the full panel of roughly 79,000, 15% have a hit. Active and inactive are the calls of the source. Cut-off read from the data, not from the text of the source: active = growth inhibition above about 70%; inactive = the rest.

The nature of one test: NCI Yeast Anticancer Drug Screen. Data for the sgs1 strain (AID 173).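 Note: 0% = growth of vehicle-only control cultures.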 The settings on record: S. cerevisiae sgs1 mutant, at 3.7 µM, stronger effect = higher value. In a few lines:
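A genetically defined yeast mutant is incubated with the test compound, and its growth is compared to that of the same strain given vehicle.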
For `CCCc1cc(C(=O)OCC)cc(CCC)c1O`, the growth inhibition is -2% (inactive).
For `CC(C)[N+]([O-])(CCCNc1c2ccccc2nc2cccc([N+](=O)[O-])c12)C(C)C`, the growth inhibition was 84% (active).
`COc1cc2c3c(cccc3c1)C(=O)N(CCN(C)C)C2=O`: the growth inhibition is -14% (inactive).
Turning to `NC(=O)NN=C(CS)CS`, the growth inhibition is 5% (inactive).
Consider `Cc1ccc(NC(=O)/C(Cl)=C(\Cl)C(=O)O)cc1C`, for which the growth inhibition is 6% (inactive).
Take `CCN(CC)CC[n+]1ccc2c(C)c3[nH]c4ccc(O)cc4c3c(C)c2c1`: the growth inhibition was -1% (inactive).
As for `CC(CC(C)(C)[N+](C)(C)C)[N+](C)(C)C` (stereo not drawn), the growth inhibition is 3% (inactive).
`COc1ccc(OC)c2cc3ccccc3cc12`: the growth inhibition was -12% (inactive).
The same measure, in the same setting: next, `Nc1ncncc1C(C1=C(O)COC1=O)C1=C(O)COC1=O`: 3% (inactive).
As for `CSC1=NNC(SC)=NN1`, the growth inhibition was -11% (inactive).
`Cc1c(Cl)ccc2c1S(=O)(=O)c1cccc(Cl)c1-2`: the growth inhibition is -19% (inactive).
On to `[O-][n+]1c2ccc(O)cc2nc2ccc(Cl)cc21`, for which the growth inhibition was 10% (inactive).
For `COc1ccc2ccc3ccccc3c2c1C=O`, the growth inhibition is -1% (inactive).
Still for that read-out and setting: the result for `Nc1ccc2c(c1)C(=O)c1cccc(N)c1C2=O` reads 3% (inactive).
The same measure, in the same setting: the result for `O=C(c1ccc(Cl)cc1Cl)C(Cl)Cl` reads -14% (inactive); that for `COc1cc(C(=O)/C=C/c2ccccc2O)ccc1O`, 26% (inactive); that for `O=Cc1cccc2ccc3ccccc3c12`, -2% (inactive).
Still for that read-out and setting: the result for `O=C(Nc1ccc(Cl)cc1)OCC#CCCl` reads 96% (active); that for `Cn1ccnc1Oc1ccc(Cl)cc1`, -5% (inactive); that for `c1ccc2c(c1)C(=NCCCN1CCCCCC1)c1cccn1-2`, -2% (inactive).
`C/C(=N\O)C1CC2C=C(C#N)C1N(Cc1ccccc1)C2` (stereo not drawn): the growth inhibition is 1% (inactive).
For the compound `O=[N+]([O-])C(=C(Sc1ccccc1)Sc1ccccc1)C(Cl)=C(Cl)Cl`, the growth inhibition is 24% (inactive).
The same measure, in the same setting: next, `CCCCCCCCCC/C=C\C(=O)O`: -5% (inactive); `COc1ccc(N=C2C(=O)Nc3ccc(Br)cc32)cc1`: -10% (inactive); `COc1ccccc1C(=O)OCC1CCCN2CCCCC12` (stereo not drawn): -15% (inactive).
Same read-out and setting: the result for `CC(C)(Br)C(=O)/C=C/c1ccc(Cl)c(Cl)c1` reads -3% (inactive); that for `Nc1ccccc1CC(O)C(=O)O` (stereo not drawn), 1% (inactive); that for `CC(=O)N/N=C/C(C)(C)C(C)(C)/C=N/NC(C)=O`, -8% (inactive).
Turning to `CN(C)c1nc2sc3c(c2c(=O)o1)CCCC3`, the growth inhibition is -4% (inactive).
For `CC(C)OC(=O)Oc1ccccc1OC(=O)OC(C)C`, the growth inhibition is 0% (inactive).
The same measure, in the same setting: next, `Cc1ccc(N)c(S)c1`: -34% (inactive); `O=C(O)c1ccccc1NC(=S)c1ccccc1`: -6% (inactive); `COC(=O)c1ccc(NCC2=CC(=O)C=CC2=O)cc1O`: 30% (inactive).
Same read-out and setting: the result for `NC(N)=N/N=C\c1c2ccccc2cc2ccccc12` reads -31% (inactive); that for `COC(=O)CSSCc1ccc([N+](=O)[O-])cc1`, -24% (inactive).
With `CCS(=O)(=O)c1ccc(/C=C/C=N/NC(=S)NCC(C)C)cc1`, the growth inhibition was 1% (inactive).
The same measure, in the same setting: next, `N#CC(C(=O)Nc1ccccc1)C1=C(Cl)C(=O)c2ccccc2C1=O` (stereo not drawn): 41% (inactive); `C[C@H](CCC(=O)NN)[C@H]1CC[C@H]2[C@@H]3CC[C@@H]4C[C@H](O)CC[C@]4(C)[C@H]3CC[C@]12C`: 3% (inactive); `CC[n+]1ccc2c(C)c3[nH]c4ccc(O)cc4c3c(C)c2c1`: 38% (inactive).

The same test, now with this note: S. cerevisiae sgs1 mutant, at 11.0 µM, stronger effect = higher value.
Consider `CCCc1cc(C(=O)OCC)cc(CCC)c1O`, for which the growth inhibition was -3% (inactive).
The same measure, in the same setting: next, `CC(C)[N+]([O-])(CCCNc1c2ccccc2nc2cccc([N+](=O)[O-])c12)C(C)C`: 93% (active).
Same read-out and setting: the result for `COc1cc2c3c(cccc3c1)C(=O)N(CCN(C)C)C2=O` reads -22% (inactive).
Regarding `NC(=O)NN=C(CS)CS`, the growth inhibition was 18% (inactive).
Take `Cc1ccc(NC(=O)/C(Cl)=C(\Cl)C(=O)O)cc1C`: the growth inhibition was 29% (inactive).
The same measure, in the same setting: next, `CCN(CC)CC[n+]1ccc2c(C)c3[nH]c4ccc(O)cc4c3c(C)c2c1`: 6% (inactive).
On to `CC(CC(C)(C)[N+](C)(C)C)[N+](C)(C)C` (stereo not drawn), for which the growth inhibition is 1% (inactive).
Same read-out and setting: the result for `COc1ccc(OC)c2cc3ccccc3cc12` reads -5% (inactive); that for `Nc1ncncc1C(C1=C(O)COC1=O)C1=C(O)COC1=O`, 3% (inactive); that for `CSC1=NNC(SC)=NN1`, 8% (inactive).
On the same count and under the same terms, next, `Cc1c(Cl)ccc2c1S(=O)(=O)c1cccc(Cl)c1-2`: -18% (inactive).
On the same count and under the same terms, next, `[O-][n+]1c2ccc(O)cc2nc2ccc(Cl)cc21`: 26% (inactive).
`COc1ccc2ccc3ccccc3c2c1C=O`: the growth inhibition is 4% (inactive).
As to `Nc1ccc2c(c1)C(=O)c1cccc(N)c1C2=O`, the growth inhibition is 37% (inactive).
Same read-out and setting: next, `O=C(c1ccc(Cl)cc1Cl)C(Cl)Cl`: 14% (inactive); `COc1cc(C(=O)/C=C/c2ccccc2O)ccc1O`: 99% (active).
The same measure, in the same setting: next, `O=Cc1cccc2ccc3ccccc3c12`: 4% (inactive); `O=C(Nc1ccc(Cl)cc1)OCC#CCCl`: 98% (active).
For the compound `Cn1ccnc1Oc1ccc(Cl)cc1`, the growth inhibition is 15% (inactive).
Regarding `c1ccc2c(c1)C(=NCCCN1CCCCCC1)c1cccn1-2`, the growth inhibition is -1% (inactive).
On the same count and under the same terms, the result for `C/C(=N\O)C1CC2C=C(C#N)C1N(Cc1ccccc1)C2` (stereo not drawn) reads 4% (inactive).
Same read-out and setting: next, `O=[N+]([O-])C(=C(Sc1ccccc1)Sc1ccccc1)C(Cl)=C(Cl)Cl`: 58% (inactive); `CCCCCCCCCC/C=C\C(=O)O`: -9% (inactive).
On the same count and under the same terms, next, `COc1ccc(N=C2C(=O)Nc3ccc(Br)cc32)cc1`: -5% (inactive); `COc1ccccc1C(=O)OCC1CCCN2CCCCC12` (stereo not drawn): 62% (inactive).
For `CC(C)(Br)C(=O)/C=C/c1ccc(Cl)c(Cl)c1`, the growth inhibition is 12% (inactive).
In the case of `Nc1ccccc1CC(O)C(=O)O` (stereo not drawn), the growth inhibition is 14% (inactive).
On the same count and under the same terms, the result for `CC(=O)N/N=C/C(C)(C)C(C)(C)/C=N/NC(C)=O` reads 25% (inactive).
Still for that read-out and setting: next, `CN(C)c1nc2sc3c(c2c(=O)o1)CCCC3`: -1% (inactive).
Take `CC(C)OC(=O)Oc1ccccc1OC(=O)OC(C)C`: the growth inhibition was 1% (inactive).
Turning to `Cc1ccc(N)c(S)c1`, the growth inhibition was 14% (inactive).
For `O=C(O)c1ccccc1NC(=S)c1ccccc1`, the growth inhibition was -12% (inactive).
With `COC(=O)c1ccc(NCC2=CC(=O)C=CC2=O)cc1O`, the growth inhibition was 76% (active).
For the compound `NC(N)=N/N=C\c1c2ccccc2cc2ccccc12`, the growth inhibition was -44% (inactive).
On to `COC(=O)CSSCc1ccc([N+](=O)[O-])cc1`, for which the growth inhibition was 33% (inactive).
Consider `CCS(=O)(=O)c1ccc(/C=C/C=N/NC(=S)NCC(C)C)cc1`, for which the growth inhibition is -24% (inactive).
On the same count and under the same terms, the result for `N#CC(C(=O)Nc1ccccc1)C1=C(Cl)C(=O)c2ccccc2C1=O` (stereo not drawn) reads 96% (active).
The same measure, in the same setting: next, `C[C@H](CCC(=O)NN)[C@H]1CC[C@H]2[C@@H]3CC[C@@H]4C[C@H](O)CC[C@]4(C)[C@H]3CC[C@]12C`: 4% (inactive).
On to `CC[n+]1ccc2c(C)c3[nH]c4ccc(O)cc4c3c(C)c2c1`, for which the growth inhibition was 43% (inactive).
